# PubChem BioAssay (Tox21)
# Results filed as inconclusive are left out. Values without a mark were called inactive. The call rests on the fitted dose curve; in most records, active means well fitted cell-killing curve with a large enough effect in the repeat runs (not every such curve was filed as active); inconclusive means weak or mixed curves, or effect the other way; inactive means no such curve, though single readings can be large or run the other way.
# Assay: qHTS assay to identify small molecule antagonists of the estrogen related receptor signaling pathway with the pleiotropic PPARgamma coactivator (PGC) from Tox21 10K library - cell viability counter screen (AID 1224840); further: nearly all actives have a fitted effect of over 40% in size
# Settings: PGC/ERR reporter cells viability, CellTiter-Fluor, 17.5 h; series mostly up to 92.4 µM; viability change, negative = cytotoxic: at the top concentration
# Procedure, shortened: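 Viability counter screen, PGC/ERR cells: 17.5 h compound exposure at 37 C, CellTiter-Fluor fluorescence endpoint.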
# On the % scale 0 is the no-effect control and ±100 the full control effect.
row,SMILES,"viability change, negative = cytotoxic"
1,Cc1ccc(Br)cc1,5.58%
2,CCCCCCCCCCCBr,3.59% [at 42.5 µM]
3,Clc1ccc2c(c1)Nc1ccccc1S2,2.25% [at 42.5 µM]
4,Cc1cc(O)c(Cl)cc1C,10.7%
5,CCCCCCCCCCCCCCCC(=O)OC,5.32% [at 19 µM]
6,N#CC1(N)CCCCC1,2.53%
7,CCOC(=O)c1ccc(N(C)C)cc1,-0.248%
8,CCCc1ccc(O)c(OC)c1,3.61%
9,CC(=O)OCC(=O)[C@@]1(O)CC[C@H]2[C@@H]3CCC4=CC(=O)C=C[C@]4(C)[C@H]3[C@@H](O)C[C@@]21C,1.01% [at 42.5 µM]
10,CCOC(=O)CN1CCCC1=O,6.67% [at 42.5 µM]
11,Cc1cc2c(cc1CC(=O)c1sccc1S(=O)(=O)Nc1onc(C)c1Cl)OCO2,15.5% [at 42.5 µM]
12,O=S(=O)(O)c1ccc(Cl)cc1,-0.439%
13,COc1cc(OC)cc(OC)c1,11.4% [at 42.5 µM]
14,O=Cc1ccccc1S(=O)(=O)O,4.32%
15,CC(C)C(=O)Nc1cccc(C2CN3CCSC3=N2)c1 (stereo not drawn),1.92% [at 42.5 µM]
16,CC1(C)S[C@@H]2[C@H](NC(=O)Cc3ccccc3)C(=O)N2[C@H]1C(=O)O (tested in a mixture with another compound),14.2% [at 42.5 µM]
17,CCCCCCC(O)CO (stereo not drawn),-0.317%
18,CCO/C=C1\N=C(c2ccccc2)OC1=O,-1.8%
19,O=P(O)(O)C(O)(Cc1cccnc1)P(=O)(O)O,13% [at 42.5 µM]

row,SMILES,"viability change, negative = cytotoxic"
1,CCOC(=O)COc1ccc2c(C)c(CCN(CC)CC)c(=O)oc2c1Cl,-4.57% [at 42.5 µM]
2,Cc1ccccc1C#N,0.408%
3,N#Cc1ccccc1C#N,6.65%
4,c1coc(Cn2cccc2)c1,-0.786%
5,COC(C)(C)CC(C)=O,12.4%
6,CC1(C)C(=O)C(C)(C)C1=O,4.95%
7,Cc1ccc2cccnc2c1,1.98%
8,CCOC(=O)CC,2.06%
9,COCc1nnc(-c2ccc[n+]([O-])c2)n1-c1c(Cl)c(Cl)cc2[nH]c(=O)c(=O)[nH]c12,0.703%
10,COC(=O)c1c(C)cc(O)c(C)c1O,-1.34%
11,CC1=C(O)C(=O)CO1,3.62%
12,O=S(=O)(O)CC(O)CCl (stereo not drawn),11.1%
13,CN(C)CCc1c[nH]c2ccc(C[C@H]3COC(=O)N3)cc12,2.6% [at 42.5 µM]
14,O=C(O)COc1ccc2ccccc2c1,2.99%
15,CCC(C)SSC(C)CC (stereo not drawn),4.94%
16,COC(=O)c1ccccc1Cl,4.73%
17,C=CCOC(=O)CCCCCCCC,5.03%
18,Nc1ccc(C(=O)NCC(=O)O)cc1,-3.42% [at 42.5 µM]
19,CC[N+](C)(CC)CC,-0.676%
